Screening results from PubChem.
Only some compounds are listed: those with a hit (about 3.3% of all), similar ones and a draw of the others.
Sm TGR inh: S. mansoni TGR enzyme inhibition; hit rate 3% among 360,000; Q962Y6; purified TGR, DTNB reduction, TNB absorbance 405 nm; Potency, µM (top dose mostly 114 µM), hits mostly inhibitors; note: nearly all actives have a fitted effect of over 60% in size
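First, TGR (20 nM dispensed) and NADPH were mixed with compound. Second, a 15 min room-temperature incubation followed. Third, further NADPH and then DTNB were added to start the reaction. Finally, TNB absorbance was monitored kinetically.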
AmpC no deterg: AmpC beta-lactamase inhibition without detergent; P00811; AmpC nitrocefin hydrolysis, absorbance 480 nm, 0.0001% Triton; Potency, µM (top dose mostly 57.1 µM), hits mostly inhibitors; hit rate 0.52% among 330,000; AID 485341; note: nearly all actives have a fitted effect of over 20% in size
Target sequence (P00811 whole entry, looked up): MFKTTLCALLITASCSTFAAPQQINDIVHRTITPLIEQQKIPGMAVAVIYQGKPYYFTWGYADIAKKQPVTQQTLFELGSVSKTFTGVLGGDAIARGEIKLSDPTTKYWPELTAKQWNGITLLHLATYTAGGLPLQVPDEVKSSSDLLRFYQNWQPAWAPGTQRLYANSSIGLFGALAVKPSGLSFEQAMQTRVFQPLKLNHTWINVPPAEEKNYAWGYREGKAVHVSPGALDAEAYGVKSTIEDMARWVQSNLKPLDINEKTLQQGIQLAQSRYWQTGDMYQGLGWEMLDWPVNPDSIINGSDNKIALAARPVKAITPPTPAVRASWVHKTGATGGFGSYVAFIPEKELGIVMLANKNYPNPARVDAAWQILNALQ
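20 mM phosphate pH 7.0 + 0.01% (detergent screen) or 0.0001% Triton X-100; 5.3 nM AmpC reagent; cpd preinc 15 min RT; nitrocefin (800 uM stock) to start; A480 q20 s × 4 min; Activity was normalised to no-enzyme and no-compound control wells.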
AmpC inh detg: blocks E. coli AmpC beta-lactamase in detergent assay. AmpC hydrolysis of nitrocefin, absorbance 480 nm, 0.01% Triton. hit rate 0.041% among 370,000. AID 485294. Potency, µM (titrated, usually from 114 µM), most hits filed as inhibitors; note: nearly all actives have a fitted effect of over 25% in size
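20 mM phosphate pH 7.0 + 0.01% (detergent screen) or 0.0001% Triton X-100; 5.3 nM AmpC reagent; cpd preinc 15 min RT; nitrocefin (800 uM stock) to start; A480 q20 s × 4 min; Activity was normalised to no-enzyme and no-compound control wells.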
Each line names hits and unclear results; the compound was inactive in the other large screens. Calls come from the whole dose curve; as a rule, active = well fitted curve in the direction sought with a large enough effect; inconclusive = small, poorly fitted or top-dose-only effect, or another doubt; inactive = no such curve, though single readings can be large; an effect the other way counts as inactive or inconclusive.

COc1ccccc1NC(=O)c1ccc(-n2cccn2)c([N+](=O)[O-])c1	Sm TGR inh 25µM
COc1ccc(S(=O)(=O)Nc2cc3c(cc2NCc2ccccc2)n(C)c(=O)n3C)cc1	none (no result: AmpC no deterg)
Cc1ccc(S(=O)(=O)c2cc3ccccc3oc2=Nc2ccc3c(c2)OCCO3)cc1	AmpC no deterg 3.2µM
Cc1cc(C)n(CC2CC(=O)N(c3ccc(F)c(Cl)c3)C2=O)n1 (stereo unspecified)	none
O=C(Nc1ccc2nc(-c3ccco3)c(-c3ccco3)nc2c1)N1CCN(c2ccccn2)CC1	Sm TGR inh 2µM
COc1cccc(CCNC(=O)CC2C(=O)NCCN2CC(C)(C)C)c1 (stereo unspecified)	Sm TGR inh inconclusive
Cc1cc(C)nc(SC2=CS(=O)(=O)c3ccccc32)n1	none
Cc1cc(C(=O)NCC(=O)OC(C)C(=O)N2CCOCC2)ccc1[N+](=O)[O-] (stereo unspecified)	AmpC inh detg inconclusive
CNC(=O)c1c(NC(=O)c2ccco2)sc2c1CCCC2	none
Cc1nc(S(=O)(=O)c2ccc(Cl)cc2)c(N(C)C)o1	Sm TGR inh 10µM
CCCCN(CC)CCCNC(=O)Cn1nc(CC)n2c(cc3sccc32)c1=O	none (no result: AmpC no deterg)
Cc1oc(-c2ccccc2F)nc1CS(=O)(=O)CC(=O)NC1CCCC1	Sm TGR inh 40µM, AmpC inh detg inconclusive
CN(C)CCNC(=O)C(=O)NCC1OCCN1S(=O)(=O)c1ccc2c(c1)OCCO2 (stereo unspecified)	none
CN(C)C(CNC(=O)CCCN1C(=O)c2cccc3cccc(c23)C1=O)c1ccccc1 (stereo unspecified)	none
O=C(COC(=O)c1ccc([N+](=O)[O-])o1)Nc1nc2ccccc2s1	Sm TGR inh 28µM
Cc1cccc(Nc2sc(C(=O)c3ccc(Cl)cc3)c(N)c2C(N)=O)c1	none (no result: AmpC no deterg)
Brc1ccc(Nc2c3c(nc4nncn24)CCC3)cc1	Sm TGR inh 35.5µM (no result: AmpC no deterg)
CN1CCN(C(=O)C2=C[C@@H](c3ccc(C(F)(F)F)cc3)C[C@@H](OCc3ccc(CO)cc3)O2)CC1	Sm TGR inh inconclusive
CCn1c(Cc2c(C)[nH]c3ccccc23)nnc1SCC(=O)NCc1ccco1	none
COc1ccc(-c2csc(N(Cc3ccco3)C(=O)c3cccs3)n2)cc1	Sm TGR inh 13µM
Cc1ccccc1NC(=O)C1CCN(S(=O)(=O)c2c(C)noc2/C=C/c2ccco2)CC1	none (no result: AmpC no deterg)
C#CCNC(=O)C1=C[C@H](c2ccc(C(F)(F)F)cc2)C[C@H](OCCCCO)O1	Sm TGR inh 13µM
C=CCN(C(=O)c1csnn1)C(C(=O)NC1CCCC1)c1ccc(F)cc1 (stereo unspecified)	none
FC(F)(F)c1ccccc1NC(=S)Nc1cccc2cnccc12	Sm TGR inh 35.5µM
CCCC[C@H](CN(N=O)[C@@H](Cc1ccccc1)CN(C)N=O)N(CCc1ccccc1)N=O	none
Cn1c(=O)c2c(-c3ccccc3)n(Cc3ccccn3)cc2n(C)c1=O	Sm TGR inh 28.2µM, AmpC inh detg inconclusive
CN1CCN(c2ccc(Cl)cc2NC(=O)c2ccc(S(=O)(=O)N(C)C)cc2)CC1	none
CCN1CCN(Cc2c(O)ccc3c2O/C(=C\C=C\c2ccccc2)C3=O)CC1	Sm TGR inh 35µM, AmpC inh detg inconclusive
CCCCC1(Br)C(=O)N(c2ccccc2)N(c2ccccc2)C1=O	Sm TGR inh 14.1µM
COc1ccc(-c2cccc(NS(=O)(=O)c3ccc(NC(C)=O)cc3)c2)nn1	none (no result: AmpC no deterg)
COc1ccc(C(NC(=O)/C=C/c2ccco2)c2ccc(OC)cc2)cc1	Sm TGR inh 10µM
CC(C)N(C(=O)COC(=O)c1ccccc1C(=O)c1ccc(Cl)c([N+](=O)[O-])c1)C(C)C	none
O=C(Nc1ccccc1C(=O)OCc1cc(=O)n2nc(C3CC3)sc2n1)c1cccc(F)c1	none (no result: AmpC no deterg)
CCOc1ccccc1CNc1ncnc2onc(-c3ccc(F)cc3)c12	none (no result: AmpC no deterg)
CCOC(=O)C1CCN(CC(O)COCc2ccc(Cl)cc2)CC1 (stereo unspecified)	none
O=C1CC(SCCO)C(=O)N1c1ccccc1 (stereo unspecified)	none
COCCNc1oc(Cc2cccc3ccccc23)nc1C#N	Sm TGR inh inconclusive
N#C/C(=C/c1ccc(-c2ccc(Br)cc2)o1)C(=O)NC1CCCCC1	none
N#Cc1nc(-c2ccc(F)cc2)oc1NCc1cccc2c1OCO2	none
COc1ccc(NC(=O)CC2Sc3ncnn3C2=O)cc1 (stereo unspecified)	Sm TGR inh 0.63µM, AmpC inh detg inconclusive
Cc1nn(CC(=O)NCc2ccc(OC(C)C)cc2)c(=O)c2cc(-c3ccccc3)nn12	none
COC(=O)C(=C/C(C)=C/c1cccs1)C(=O)OC	Sm TGR inh inconclusive
CC(C)NC(=S)N/N=C/c1sc(N2CCCCC2)nc1-c1cccs1	none
COCCn1nnnc1C(c1cc2cc(OC)c(OC)cc2[nH]c1=O)N1CCN(c2ccc(O)cc2)CC1 (stereo unspecified)	none
O=C(O)CCCNS(=O)(=O)c1ccc2c(c1)OCCCO2	none
COc1ccc(/C(O)=C2/C(=O)C(=O)N(CCN3CCOCC3)C2c2ccccn2)cc1 (stereo unspecified)	Sm TGR inh 22.4µM
COc1ccccc1NS(=O)(=O)c1ccc2c(c1)OCCO2	none
Cc1ccc(S(=O)(=O)Nc2nnc(C3CCCCC3)s2)cc1	none
COc1ccc(NC(=O)N/C=C/c2ccco2)cc1	Sm TGR inh 14µM
COc1ccc(/C=C(\C#N)C(=O)OCC(=O)NC2CC2)cc1	none
Cc1ccc(S(=O)(=O)c2cc3ccccc3oc2=Nc2ccc3c(c2)OCO3)cc1	none
CC(OC(=O)c1cc2c(ccc3ccccc32)oc1=O)c1nc2ccccc2s1 (stereo unspecified)	none
Cc1nc2c(sc3nc4c(cc32)COC(C)(C)C4)c(=O)n1Cc1ccccc1	none
O=C(CC1C(=O)NCCN1C(=O)Nc1ccc(F)cc1)Nc1ccc(F)cc1 (stereo unspecified)	none
COc1ccc(CNC(=O)CN2CCN(c3ccccc3)CC2)cc1	none
COc1ccccc1/C=C/C(=O)OCC(=O)Nc1c(C)nn(-c2ccccc2)c1C	AmpC inh detg inconclusive
Cc1cccc(N2C(=O)CC(Sc3nc(C)cc(C)n3)C2=O)c1 (stereo unspecified)	none
CCn1c(SCC(=O)N2CCN(c3ccccc3)CC2)nc2c(c1=O)SC(C)C2 (stereo unspecified)	none
COc1cccc(CNC(=O)COC(=O)c2nc(Cl)c(Cl)c(Cl)c2Cl)c1	Sm TGR inh 3.2µM, AmpC inh detg inconclusive
O=S1(=O)C=C(SCc2ccc(Cl)c(Cl)c2)Nc2ccccc21	AmpC no deterg 18µM
NC(=O)C1=C[C@H](c2ccccc2)C[C@H](OCc2ccc(CO)cc2)O1	Sm TGR inh inconclusive
O=C(CNC(=O)Cc1ccccc1)N=Nc1c(O)[nH]c2ccccc12	none
CC(C)CC(=O)/C(=C/c1ccc(N(C)C)cc1)n1cncn1	none
N#CCC(=O)Nc1ccc(C(=O)OCC(=O)NC2CCCCCC2)cc1	none
CCCCn1c(N)c(N(CCOC)C(=O)CSCc2ccccc2C)c(=O)[nH]c1=O	none
CCOc1ccc2nc(Cl)c(C3CC(c4ccco4)=NN3S(C)(=O)=O)cc2c1 (stereo unspecified)	Sm TGR inh 32µM
